Each structure is given as a SMILES string. Counter-ions that a name gives are not always drawn. About 180 (8.6%) of roughly 2,100 compounds showed an effect of 50% or more. The list comes from a sample in which strong results are over-represented; it also holds similar structures and randomly drawn compounds.

What is called cell viability is a read-out of living cells in per cent, often relative to untreated cells.

The subject of the assay is MOLM1 and UCSD/AML1 (averaged). The experiment in a line: cell viability relative to DMSO control (POC); higher = less growth inhibition. The following applies: 1 µM; 72 h. On the procedure: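 Primary viability screen in the 3q26 EVI1-high AML cell lines MOLM1 and UCSD/AML1 (1.5e3 cells/well, 384-well), compounds at 1 uM for 72 h. ATP CellTiter-Glo read-out given as percent of viable cells over DMSO control (POC), averaged over duplicates. DMSO was the negative control and 5 uM etoposide the positive control. This mapping covers the MicroSource Spectrum and Selleck anticancer libraries (drug names).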
On to `C=CC(C)(O)CCC=C(C)CCC=C(C)C` (mixture of isomers), for which the cell viability turned out to be 93.6%.
As for `COc1cc(OC)c(/C=C/S(=O)(=O)Cc2ccc(OC)c(NCC(=O)O)c2)c(OC)c1`, the figure is 41.4%.
As for `NCCC(O)(P(=O)(O)O)P(=O)(O)O` [Pamidronate Disodium], the figure is 79.9%; as for `COc1cc2c(cc1OC)Cc1cc(OC)c(OC)cc1Cc1cc(OC)c(OC)cc1C2`, 113%.
To `CC1=CC(=O)C(C(C)C)=CC1=O` belongs 97.2%; to `CCc1c2c(nc3ccc(OC(=O)N4CCC(N5CCCCC5)CC4)cc13)-c1cc3c(c(=O)n1C2)COC(=O)[C@]3(O)CC` [Irinotecan], 13%; to `CC[C@@]1(O)C(=O)OCc2c1cc1n(c2=O)Cc2cc3cc(O)ccc3nc2-1`, 7.32%.
In the case of `CC[C@@]1(O)C(=O)OCc2c1cc1n(c2=O)Cc2cc3c(CN(C)C)c(O)ccc3nc2-1` [Topotecan HCl], the cell viability was found to be 2.12%.
To `CCc1c2c(nc3ccc(OC(=O)N4CCC(N5CCCCC5)CC4)cc13)-c1cc3c(c(=O)n1C2)COC(=O)[C@]3(O)CC` [Irinotecan HCl Trihydrate (Campto)] belongs 15.9%; to `COc1cc(/C=C/CO)ccc1O`, 87.7%; to `O=C(O)/C=C/C=C/c1ccc2c(c1)OCO2`, 109%.
As to `CC(=O)O[C@@H]1C[C@@]2(C)C(CC[C@@H]2C(C)=O)C2CCC3=CC(=O)CC[C@]3(C)C21` (stereo partly specified), the cell viability was determined as 91.1%.
To `CC(N)C12CC3CC(CC(C3)C1)C2` (stereo unspecified) belongs 105%; to `COc1cc2c(cc1OC)C1(O)C(=O)c3ccc(O)c(C(=O)O)c3OC1CO2` (stereo unspecified), 101%; to `COc1ccc2c(c1OC)OC[C@@H](c1ccc(OC)c(OC)c1OC)C2`, 113%.
To `COc1cc(C)c(C(=O)Oc2cc(C)c(C(=O)O)c(O)c2C)c(O)c1C=O` belongs 91.2%; to `C[C@H](N)C(=O)NC(Cc1ccccc1)C(=O)O` (mixture of isomers), 100%.
To `CC1(C)CC2C1CC[C@]1(C)CCC3C(C(=O)O)CC(=O)O[C@@]32C1` (stereo partly specified) [3-HYDROXY-4-(SUCCIN-2-YL)-CARYOLANE delta-LACTONE] belongs 103%.
With `C[C@@H]1C(=O)O[C@H]2C[C@@]34[C@H]5C[C@@H](C(C)(C)C)[C@]36[C@@H](OC(=O)[C@@H]6O)O[C@@]4(C(=O)O5)[C@]21O`, the cell viability came to 94.4%.
As for `COc1ccc([C@@H](C)C(=O)c2ccc(O)cc2O)cc1`, the figure is 112%; as for `CC1(COc2ccc3c(c2)ncn3-c2ccc3cccc(N4CCC(N)CC4)c3n2)COC1`, 29.2%.
To `C[C@@]12CCc3occc3[C@H]1CC[C@@]13C[C@@H](CC[C@H]12)[C@@](O)(CO)C3` belongs 89.6%.
As for `COc1c(-c2ccccc2)oc2c(ccc3occc32)c1=O`, the figure is 97.3%; as for `O[C@H]1[C@H](O)[C@@H](O)C2OC[C@H]1O2`, 110%.
On to `COc1ccc(-c2ccc3c(N4CCOCC4)nc(N4C[C@@H](C)O[C@@H](C)C4)nc3n2)cc1CO`, for which the cell viability amounted to 30.1%.
To `COc1ccc(-c2ccc3c(N4CCOC[C@@H]4C)nc(N4CCOC[C@@H]4C)nc3n2)cc1CO` belongs 23.6%; to `O=C(O)C(S)C(S)C(=O)O` (stereo unspecified), 115%; to `O=C1c2ccccc2C(=O)c2c1ccc(O)c2O`, 95.7%.
For `COc1ccc2c(=O)c(-c3cc4c(cc3OC)OCO4)coc2c1`, the cell viability was determined as 99.7%.
To `COc1ccc(-c2c(O)c3c(OC)c4c(cc3oc2=O)OC(C)(C)C=C4)cc1` belongs 93.5%; to `CC[C@H](/C=C/[C@@H](C)[C@H]1CC[C@H]2[C@@H]3CC=C4C[C@@H](O)CC[C@]4(C)[C@H]3CC[C@]12C)C(C)C`, 107%.
To `CC(C)=CCCC1(C)C=Cc2c(O)c3c(c(CC=C(C)C)c2O1)OC12C(=CCCC1C(C)(C)O[C@@]2(C/C=C(\C)C(=O)O)C(=O)O)C3=O` (stereo partly specified) belongs 103%; to `CC(C)C1=CC2=CC[C@@H]3[C@](C)(CCC[C@@]3(C)C(=O)O)[C@H]2CC1`, 103%; to `CC(=O)O[C@H]1C[C@@H](OC(C)=O)C(C)(C)[C@@H]2C[C@@H](OC(C)=O)[C@]3(C)[C@H](CC[C@@]4(C)[C@H](c5ccoc5)OC(=O)[C@H]5O[C@@]534)[C@@]12C`, 83.3%.
To `COc1ccc(-c2cc(=O)c3c(O)c(OC)c(O[C@@H]4O[C@H](CO[C@@H]5O[C@@H](C)[C@H](O)[C@@H](O)[C@H]5O)[C@@H](O)[C@H](O)[C@H]4O)cc3o2)cc1` belongs 101%; to `CC(C)C[C@H](NC(=O)[C@@H](O)[C@H](N)Cc1ccccc1)C(=O)O` [Ubenimex (Bestatin)], 66.5%.
For `CSCCC(N)C(=O)NC(CC(C)C)C(=O)NC(Cc1ccccc1)C(=O)O` (stereo unspecified), the cell viability was 97.7%.
To `CC(C)C[C@H](NC(=O)[C@H](Cc1ccccc1)NC(=O)c1cnccn1)B(O)O` [Bortezomib (Velcade)] belongs 0.861%.
To `COc1ccc(-c2cc(=O)c3c(OC)c(OC)c(OC)c(OC)c3o2)cc1OC` belongs 75.6%; to `C[C@H]1COC2(CCN(c3nc(=O)c4cc(C(F)(F)F)cc([N+](=O)[O-])c4s3)CC2)O1` (racemic) [BTZ043 racemate], 83.5%; to `Nc1ccn([C@@H]2O[C@H](CO)[C@@H](O)C2(F)F)c(=O)n1` [Gemcitabine (Gemzar)], 8.79%.
In the case of `N=c1ccn2c(n1)O[C@H]1[C@H](O)[C@@H](CO)O[C@H]12`, the cell viability was 5.77%.
For the molecule `C[N+](C)(C)CCOP(=O)(O)OP(=O)([O-])OC[C@H]1O[C@@H](n2ccc(N)nc2=O)[C@H](O)[C@@H]1O`, the cell viability is 85.3%.
With `Nc1ccn([C@@H]2O[C@H](CO)[C@@H](O)[C@@H]2O)c(=O)n1` [Cytarabine], the cell viability is 7.02%.
As for `Nc1ccn([C@@H]2O[C@H](CO)[C@@H](O)C2(F)F)c(=O)n1` [Gemcitabine HCl (Gemzar)], the figure is 10.8%.
As for `NC(=O)c1ncn([C@@H]2O[C@H](CO)[C@@H](O)[C@H]2O)n1`, the figure is 94.7%; as for `O=c1[nH]cnc2c1ncn2[C@@H]1O[C@H](CO)[C@@H](O)[C@H]1O`, 109%; as for `Nc1ccn([C@@H]2O[C@H](CO)[C@@H](O)[C@@H]2O)c(=O)n1`, 8.69%.
To `NC(=O)c1ncn([C@@H]2O[C@H](CO)[C@@H](O)[C@H]2O)c1N` belongs 119%; to `COC(=O)[C@H](OC(C)=O)[C@H]1C(C)(C)[C@H](OC(C)=O)[C@@H]2CC3=C4CC(=O)O[C@@H](c5ccoc5)[C@]4(C)CC[C@@H]3[C@@]1(C)C2=O`, 94.8%.
Take `COc1cc2c(cc1OC)C(=O)OC2`: the cell viability is 103%.

These data come from the supplement of paper PMC11150407.
